# In the supplement of paper PMC6555819:
# Assays:
# Experiment in all cases: PBM binding z-score (relative to random genomic background probes); higher = stronger binding; sequences stand for … in GC…GCGATTGACAGCGTAGAATGAAGG
# [1] = tested on: FXR:RXRa (NR concentration 270 nM, RXRa partner concentration 90 nM)
# In short: (§1)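 For binding z-scores, the reference was random background probes on custom Agilent 4×180K protein-binding microarrays. These arrays were incubated 1 h with ligand-free nuclear receptor dimers in PBS pH 7.4, 2% milk, 0.02% Triton X-100, 1 mM DTT, 0.2 mg/mL BSA and 0.4 mg/ml salmon testes DNA. Fluorescence was scanned after antibody detection of each partner (one per run) and regression-normalized.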
# [2] = tested on: LXRa:RXRa (NR concentration 270 nM, RXRa partner concentration 90 nM)
# In short: as §1
# [3] = tested on: LXRa homodimer (NR concentration 270 nM)
# In short: as §1
# [4] = tested on: LXRb:RXRa (NR concentration 270 nM, RXRa partner concentration 90 nM)
# In short: as §1
# [5] = tested on: LXRb homodimer (NR concentration 270 nM)
# In short: as §1
# [6] = tested on: PPARa:RXRa (NR concentration 270 nM, RXRa partner concentration 90 nM)
# In short: as §1
# [7] = tested on: PPARg:RXRa (NR concentration 180 nM, RXRa partner concentration 90 nM)
# In short: as §1
# [8] = tested on: PPARg:RXRa 270nM:90nM, anti-RXR (NR concentration 270 nM, RXRa partner concentration 90 nM)
# In short: as §1
# [9] = tested on: PPARg:RXRa 30nM:10nM, anti-RXR (NR concentration 30 nM, RXRa partner concentration 10 nM)
# In short: as §1
# [10] = tested on: PPARg:RXRa 90nM:30nM, anti-RXR (NR concentration 90 nM, RXRa partner concentration 30 nM)
# In short: as §1
Sequence,PBM binding z-score [1],PBM binding z-score [2],PBM binding z-score [3],PBM binding z-score [4],PBM binding z-score [5],PBM binding z-score [6],PBM binding z-score [7],PBM binding z-score [8],PBM binding z-score [9],PBM binding z-score [10]
TGAATGAGGTTAAAGATCAGGCAACGTGGCGTCG,2.94,2.82,-0.471,1.4,0.134,4.85,5.51,6.49,5.01,6.3
TCTATTAGTTGAAGGGCAACTGACGAGTCCGTTT,0.705,0.726,0.328,0.815,0.416,1.09,0.086,2.28,3.74,3.07
ACAACGAGGGCAATGAGTTGATAGCACGGGTGGC,0.234,0.0424,-0.326,-0.109,-0.343,0.835,1.33,0.403,-0.00945,0.211
CGTCCAAGGTCAAAGGTCTGTGAAGAGATGACGG,7.64,5.46,1.27,4.26,0.554,5.87,7.08,6.81,4.47,6.48
GGAACGAGTGCAAGTTGATAGCAGAGTTTGATGG,-0.219,-0.282,-0.428,-0.496,-0.508,-0.279,0.107,-0.41,-0.349,-0.508
CGAACTAGGTCATCCAGGACAGTGATTACATTGA,4.19,2.8,0.631,2.2,-0.108,4.62,7.63,6.33,3.95,5.79
CGTCCAAGGTCGAGGTCAGTGAAAGAGACTCGAA,4.56,3.15,0.186,2.74,-0.695,4.31,2.53,3.25,0.231,1.81
ATATGTAGGTTAGCTGGGGTCAGTCAGACTAGGC,2.47,4.36,0.893,3.37,0.881,4.38,5.08,4.38,1.86,3.72
GCTTGTAGATCACGGTTAAGAAAGACTAAGCTAA,-0.132,-0.33,-0.625,-0.369,-0.584,-0.169,-0.118,-0.0332,-0.114,0.156
AGTCAAAGTTCAGGACAAGGTAACGTAAAGCACG,4.6,3.97,1.69,2.19,0.548,3.47,4.97,4.95,2.16,4.11
CAGCCTAGGTCAGGACCAGTATAGGAGGAACGTT,1.48,0.848,-0.0859,0.663,-0.972,1.94,0.905,0.922,-0.12,0.355
GCTTGTAGATCTAGGTTAAGAAAGACTAAGCTAA,-0.373,-0.228,-0.5,-0.166,-0.791,1.14,0.547,0.539,0.267,0.418
GCTAGCAGGCCATTTGGGTCACACAATGACGGGC,0.201,0.0992,-0.68,0.327,-0.778,1.89,1.2,1.09,-0.147,0.392
CCTCGGAGGACAACAGGAGGTCAGAGCGGCCAGA,1.36,2.25,2.24,1.42,-0.43,2.09,0.411,0.182,-0.715,-0.31
GATACTGGGTCAAGGCCAGAGTACGCGTATTGAT,2.37,1.21,-0.0541,1.22,-0.791,4.05,5.9,5.27,2.7,4.74
GCTAGCAGGCCATTTGCGTCACTCAATGACGGGC,-0.489,-0.808,-0.589,-1.15,-0.965,-0.622,0.189,-0.578,-0.911,-0.185
CGATCTAGGTCATCCAGGACAGTGAATACATTGA,4.46,2.5,0.582,2.09,0.272,4.82,7.36,6.3,3.7,5.8
TCAGACAGGTGAACGTAACTCAGGTACGCAGTCG,0.443,0.558,-0.111,0.538,-0.313,1.43,1.05,2.06,3.66,2.83
ATCTCTAGGTAACCAAGTTTAGTGAATGCCGAAC,0.39,0.24,0.318,0.275,0.481,0.803,0.412,0.529,0.254,0.616
CAAGCTAGGTCACAGAGGTCAAAGTCCGTGCGTA,7.59,6.83,7.42,6.28,1.9,5.99,6.86,6.52,3.68,5.83
CGAACTAGGTCAGGACAGGACAGTGAAGGATGAT,1.85,0.936,-0.238,0.443,-0.587,3.13,5.98,5.1,2.35,4.11
AATACAGGGTCATCGTAGGCCCGAGTACGCACAG,6.78,5.81,2.32,3.99,0.935,5.82,6.57,6.13,2.54,5.01
ATACCAAGGTGATCGTCAGGTCGTTGATACTAAC,1.07,0.928,0.311,0.454,-0.244,0.892,0.38,0.265,0.184,0.227
GCTTACGGGTCAAAGGTTTTAGCATGAATAGAAT,6.63,4.06,0.0126,4.17,0.372,5.95,9.13,7.88,6.54,8.43
CCTTACGGGTCACGAGGTTATAGCGCGACGAGCG,7,4.91,0.435,3.79,-0.01,6.01,7.42,6.71,3.03,5.28
